Compound activity (PubChem)
HepG2 viability: HepG2 cytotoxicity, counter-screen for TGF-b inhibitors; HepG2 CAGA-GFP viability, ATP luminescence, 18 h; Potency, µM (highest dose often 46.1 µM), for the others: at the top dose activity change, negative = cytotoxicity, most hits filed as cytotoxic; 410,000 tested, 0.76% active; AID 588856
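HepG2 CAGA-GFP cells (1000/well, DMEM with 1% FBS) received compound, then TGF-beta at 500 pg/mL final, and were incubated 18 hours at 37 degrees C. Viability was read by CellTiter-Glo luminescence. Media-only wells were set as complete cell-killing and DMSO as no toxicity.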
DT40 TDP1 no CPT: qHTS for Inhibitors of human tyrosyl-DNA phosphodiesterase 1 (TDP1): qHTS in cells in absence of CPT. Potency, µM (top dose mostly 46.2 µM), without a hit: at the top dose activity change, negative = growth inhibition, most hits filed as inhibitors. DT40 Tdp1-/- hTDP1 cells, no CPT, ATP luminescence, 48 h. 420,000 tested, 15% active; further: on the % scale 0 is the no-effect control and ±100 the full control effect; nearly all actives have a fitted effect of over 55% in size
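Camptothecin absent (DMSO only). Human TDP1-complemented DT40 knockout cells, 400 cells/well, 37 °C for minimum 48 hr; ATP measured via CellTiter-Glo, 30 min dark incubation, luminescence.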
HT1080 IDH1KD tx: kills HT-1080 cells with IDH1 knockdown | HT-1080 IDH1 knockdown viability, ATP luminescence, 48 h | Potency, µM (top dose mostly 46.1 µM), inactives show top-dose activity, negative = toxicity, hits mostly cytotoxic | 360,000 tested, 2% active;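 further: 0% = DMSO wells and -100% = cell-free medium wells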
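Assay cells: HT-1080 with IDH1 knockdown, 750 per well, RPMI/5% FBS. Exposure: 48 h at 37 °C following 2 h pre-incubation. Read: CellTiter-Glo luminescence; fitted concentration-response, curve class assigned.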
TDP1 cell CPT: DT40-hTDP1 cell growth loss with CPT; Potency, µM (doses to about 46.2 µM), for the others: at the highest dose activity change, negative = growth inhibition, actives largely listed as inhibitors; 420,000 tested, 12% active; chicken DT40 Tdp1-/-;hTDP1 cells + 20 nM CPT, ATP luminescence, 48 h; AID 686979; further: on the % scale 0 is the no-effect control and ±100 the full control effect; nearly all actives have a fitted effect of over 55% in size
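Chicken DT40 Tdp1-/- cells complemented with human TDP1, 400 cells/well, exposed to compounds plus 20 nM camptothecin for at least 48 h at 37 C; viability read as ATP content by CellTiter-Glo luminescence.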
HT1080-NT tox: kills 2HG-producing HT-1080-NT fibrosarcoma cells; HT-1080-NT fibrosarcoma viability, CellTiter-Glo ATP luminescence, 48 h; Potency, µM (doses to about 46.1 µM), inactives show at the top dose activity, negative = less viability, hits mostly cytotoxic; 360,000 tested, 1.6% active;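 further: NT is the 2HG producing partner of a matched IDH1 knockdown line; 0% = DMSO-treated cells and -100% = media-only wells without cells; nearly all actives have a fitted effect of over 55% in size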
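Viability by CellTiter-Glo luminescence after 48 h compound exposure at 37C of HT-1080-NT cells (750/well, RPMI, 5% FBS). % activity scaled between DMSO wells and medium-only wells, then curve-fitted and categorized by curve class.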
TGFb SMAD3 inh: inhibitors of TGF-b signaling. HepG2 CAGA-GFP TGF-b/SMAD3 reporter, GFP fluorescence, 18 h; TGF-beta stimulated, 500 pg/mL final. Potency, µM (highest dose often 46.1 µM), inactives show top-dose activity, negative = inhibition, most hits filed as inhibitors. 410,000 tested, 1.2% active. AID 588855; further: on the % scale 0 is the no-effect control and ±100 the full control effect; nearly all actives have a fitted effect of over 65% in size
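Inhibition of TGF-beta-driven CAGA-GFP reporter expression in HEPG2 cells is measured by cellular GFP fluorescence after 18 h stimulation with 500 pg/mL recombinant TGF-beta in 1% FBS medium at 37 degrees C.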
* marks the source's active call; other numbers are inactive results; ? = inconclusive; . = not tested or not shown; [ ] = remark or other dose. Sampled rows, rich in hits. Any-hit rate of the full collection: about 17%. The call rests on the fitted dose curve; in most records, active means well fitted curve in the direction sought with a large enough effect; inconclusive means small, poorly fitted or top-dose-only effect, or another doubt; inactive means no such curve, though single readings can be large; an effect the other way counts as inactive or inconclusive. Potency means the concentration at half of the fitted maximal effect.

SMILES | HepG2 viability | DT40 TDP1 no CPT | HT1080 IDH1KD tx | TDP1 cell CPT | HT1080-NT tox | TGFb SMAD3 inh
CCc1ccc(O)c(CNCCNCc2cc(CC)ccc2O)c1 | 16µM* | 16µM* | -17% | 23µM* | -30% | ?
Cc1ccc(-n2c(C)cc(C(=O)CSc3nnnn3C)c2C)cc1 | -36% | 21µM* | -2% | 18µM* | -8% | -15%
COC(=O)c1cn([C@@H]2C[C@@H](C(=O)Nc3cccc(SC)c3)N(C3CCCC3)C2)nn1 | . | -24% | . | 3%[9.04 µM] | . | .
O=C(C[n+]1ccc(-c2cc(C(=O)Nc3cccc(C(F)(F)F)c3)c3ccccc3n2)cc1)c1cccc([N+](=O)[O-])c1 | -63% | 23µM* | ? | ? | -28% | ?
CC(C)(C)OC(=O)N[C@@H](Cc1ccccc1)c1nnc(SCC(N)=O)o1 | -12% | -4% | -3% | 3% | -1% | -12%
O=C(Nc1ccc(Nc2ccccc2)cc1)c1ccc(Cl)cc1[N+](=O)[O-] | 2% | 16µM* | -3% | 5.8µM* | -10% | -17%
C#CCOc1ccc(C2C(C(=O)OC)=C(C)NC3=C2C(=O)c2ccccc23)cc1OCC (centres undefined) | 6% | ? | . | ? | . | 6%
CCCCNC(=O)C1(C)CCC(=O)N1C1CCN(Cc2ccccc2)CC1 (centres undefined) | -5% | 3% | 8% | 11% | 19% | -1%
O=C(COc1ccccc1Br)N1CCN(c2ccccc2)CC1 | -8% | -17% | -3% | -4% | 9% | 15%
Cc1ccc(S(=O)(=O)N2C[C@H]3C(=O)C[C@@H](c4ccc(Cl)cc4)N(S(=O)(=O)c4ccc(C)cc4)[C@H]3C[C@H]2c2cccc3ccccc23)cc1 | 7% | -5% | 27% | -8% | ? | -1%
CCOc1ccc(NC(=O)c2cc(S(=O)(=O)N3CCc4ccccc43)ccc2F)cc1 | -11% | 9.2µM* | . | 8.2µM* | . | -14%
O=C(O)c1ccccc1/C=N/N1CCN(C2c3ccccc3-c3ccccc32)CC1 | -22% | -16% | -3% | -6% | -13% | -20%
O=C(Nc1cccc(Cl)c1)Nc1nc(-c2ccccc2)cs1 | -56% | ? | 9% | ? | 13% | ?
Cc1ccc(S(=O)(=O)N2CCCC2CNC(=O)C(=O)NC2CCCC2)cc1 (centres undefined) | -10% | ? | -10% | ? | -6% | 0%
COc1ccccc1NC(=O)CSc1nnc(-c2nonc2NC(C)=O)n1-c1ccccc1 | 4% | 23µM* | . | ? | . | -13%
Clc1ccccc1N1CCN(Cc2c[nH]c3ccccc23)CC1 | -49% | 5.2µM* | 18µM* | 2.6µM* | ? | 16µM*
O=C(Cc1ccc([N+](=O)[O-])cc1)N1CCCc2ccccc21 | -25% | ? | 6% | -5% | -16% | -5%
Cc1ccccc1OCC(=O)Nc1ccncc1 | -2% | 16µM* | -6% | ? | -2% | -24%
CCc1nc2ccc(C(=O)NCCc3ccccn3)cn2c1N(CCC(C)C)CCN(C)C | -1% | ? | 14% | -23% | -3% | 0%
Cc1cc(-c2csc(NC(=O)c3ccc(C#N)cc3)n2)c(C)n1Cc1ccco1 | 2% | -29% | 8% | 10% | 6% | 11%
COc1ccc(S(=O)(=O)N2CCC(C(=O)NCc3cccnc3)CC2)cc1OC | -15% | -8% | 22% | 10% | 23% | 3%
COc1ccc(CN(C)CC(O)COc2ccc(C(=O)c3ccccc3)cc2)c(OC)c1OC (centres undefined) | -34% | 16µM* | ? | ? | 21µM* | ?
N#CC(=C(O)CN1CCN(c2ccccc2F)CC1)c1nc(-c2ccc(Cl)cc2)cs1 | -2% | -28% | -9% | -7% | -1% | -7%
Cc1onc(-c2c(F)cccc2Cl)c1C(=O)Nc1cccc(S(=O)(=O)N2CCOCC2)c1 | -6% | -28% | -1% | -26% | -18% | -7%
Cc1nc(SCC(=O)NC(C)c2ccccc2)c2oc3ccccc3c2n1 (centres undefined) | -3% | 21µM* | 11% | 16µM* | 11% | 8%
SMILES | HepG2 viability | DT40 TDP1 no CPT | HT1080 IDH1KD tx | TDP1 cell CPT | HT1080-NT tox | TGFb SMAD3 inh
S=C(NCCc1cccc(Cl)c1)NC1CCCCC1 | -54% | 21µM* | ? | ? | ? | -21%
CN(C)NC(=S)Nc1ccc(S(=O)(=O)N2CCCCC2)cc1 | 0% | ? | -2% | 20% | -16% | 9%
Cc1ccc(S(=O)(=O)CCC(=O)OCc2cc(=O)oc3cc(C)ccc23)cc1 | -23% | -1% | 9% | -1% | -8% | 0%
O=C(CSc1nnc(-c2cccs2)n1Cc1ccccc1)NCc1ccc2c(c1)OCO2 | -14% | ? | -4% | 23µM* | -2% | 0%
COc1ccc(-c2nnn(CC(=O)N(Cc3ccc(F)cc3)C(C(=O)NC3CCCC3)c3ccc(F)cc3)n2)cc1 (centres undefined) | -10% | ? | -3% | 21µM* | ? | 5%
CC1=C(C(=O)N(C(C)C)C(C)C)CC(CC(=O)NCc2cccs2)C(=O)N1Cc1ccccc1 (centres undefined) | 2% | ? | -2% | ? | -12% | 0%
O=C(Nc1ccccc1)Nc1ccc(Oc2cccnc2)nc1 | -19% | 16µM* | -10% | ? | -24% | -20%
COc1cc2c(=O)[nH]c3cc([N+](=O)[O-])ccc3c2cc1[N+](=O)[O-] | -2% | 6.5µM* | 2% | 8.2µM* | 3% | 3%
CCCC/C=C/[C@H](c1ccccc1)[C@H](CO)Cc1cccnc1 | -41% | 16µM* | 10% | ? | 0% | ?
CC(C)Cn1c(CN2CCN(c3cccc(Cl)c3)CC2)nc2c1c(=O)[nH]c(=O)n2C | -30% | 21µM* | . | 18µM* | . | ?
Cc1cc(O)c(C(C)C)cc1N=Cc1ccc(N(C)C)cc1 | -15% | 5.2µM* | 2% | 2.9µM* | 5% | ?
COc1ccc(N2CCN(C(=S)NCCc3ccccc3)CC2)cc1 | -1% | ? | 6% | ? | 0% | 0%
Cc1c(CCNC(=O)c2ccc(Br)o2)sc2nc(-c3ccc(Cl)cc3)nn12 | -33% | 23µM* | . | 18µM* | . | 11µM*
Cc1c(CCOC(=O)C23CC4(C)CC(C)(CC(C)(C4)C2)C3)sc[n+]1CC(=O)c1ccccc1 | 20µM* | ? | ? | ? | ? | 10µM*
